According to PubChem BioAssay (NCI):
The panel holds about 83,000 compounds, 20% with a hit somewhere; the sample as a whole holds those more often.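 Cells were grown in 96-well plates and exposed to the test compound at a single concentration for 48 hours; results are reported as percent growth, with values below 10 considered active.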 A number with no mark means an inactive call. Calls of active or inactive are those of the source.

How the values were obtained:
Assay in all cases: NCI-60 one-dose screen, 48 h (100 = growth as untreated, 0 = no growth, -100 = all killed)
Details in all cases: 10 µM
[1] = tested on: NCI-H23 lung
[2] = tested on: NCI-H322M lung
[3] = tested on: HOP-62 NSCLC
[4] = tested on: NCI-H460 lung
[5] = tested on: HOP-92 NSCLC
[6] = tested on: NCI-H522 lung
[7] = tested on: A549/ATCC NSCLC
[8] = tested on: 786-0 renal
[9] = tested on: COLO 205 colon
[10] = tested on: NCI-H226 lung

SMILES	growth [1] [%]	growth [2] [%]	growth [3]	growth [4]	growth [5]	growth [6]	growth [7]	growth [8] [%]	growth [9]	growth [10]
NC(=S)N/N=C/c1ccc(N)cc1	89.5	99.4	97%	106%	89.1%	92.3%	76%	99.9	110%	–
COC(=O)c1cc(-c2ccc(Cl)c(Cl)c2)[nH]c(=O)c1C#N	107	95.4	95.5%	109%	91.4%	97.6%	101%	91.7	114%	–
CC1CC(O)C2C3(C)CCCC2(COC3=O)C12CCC1(CCOC1=O)O2 (stereo not given)	109	117	111%	95.4%	81.8%	107%	110%	99.1	118%	–
O=[N+]([O-])c1cccc(N=Nc2ccc(O)cc2O)c1	74.3	95.9	103%	91.6%	47.4%	-11.1% (active)	93.6%	74	92.2%	–
O=C(O)CNC(=O)c1ccccc1	107	104	–	–	–	–	–	–	–	–
CCn1c(=O)n(C)c2c(=O)n(C)c(=O)n(C)c21	98.9	105	97.2%	112%	102%	–	101%	109	101%	–
CC(=O)/C(Cc1ccccc1)=N/O	97.3	105	98.4%	105%	68%	74.3%	95.4%	102	97.9%	–
FC(F)(F)c1ccc2c(c1)N(CCCN1CCN(C3CC3)CC1)c1ccccc1S2	27	112	95.7%	24.4%	51.1%	28.7%	67.3%	63.9	79.9%	–
CCCCCCCCCCC1CO1 (stereo not given)	106	109	95.1%	105%	89.7%	102%	99.5%	101	105%	–
COCCOC(=O)c1ccc(C(C)C)cc1	102	98.2	80.3%	108%	81.8%	79.7%	79.5%	93.8	104%	–
CC(=Nc1ccccc1)C1=C(O)C(Cc2cccc(F)c2)NC1=O (stereo not given)	17.1	31.8	28.9%	6.19% (active)	41.2%	-34.5% (active)	14.3%	15.3	-55.5% (active)	–
CCOC(=O)c1ccc(NC(=S)P(=O)(c2ccccc2)c2ccccc2)cc1	102	94.7	105%	71.3%	78.1%	113%	103%	101	115%	–
CCCCOC(=O)c1ccc(C(C)C)cc1	98.2	96.3	85.4%	109%	88.2%	83.1%	77%	95.4	110%	–
OCC(O)C(O)C(O)C(O)/C=N/O (stereo not given)	101	103	83.5%	99.8%	74.8%	94.9%	60.9%	96.8	112%	–
CN(C)c1ccc2oc(=O)c3ccccc3c2c1	98.3	94.8	78%	97.3%	68.3%	97.1%	105%	79.5	119%	–
CC(=O)OCC1OC(OC2=C(CC=C(C)C)C(=O)c3ccccc3C2=O)C(OC(C)=O)C(OC(C)=O)C1OC(C)=O (stereo not given)	23.3	77.5	94.5%	34.6%	-3.11% (active)	22.3%	79.5%	88.9	66%	–
Cc1cc(N)c(S(=O)(=O)O)c(N)c1	97	101	94.9%	104%	47.1%	87.9%	109%	105	–	–

SMILES	growth [1] [%]	growth [2] [%]	growth [3]	growth [4]	growth [5]	growth [6]	growth [7]	growth [8] [%]	growth [9]	growth [10]
CC1(c2ccccc2)NC(=O)NC1=O (stereo not given)	116	97.2	111%	118%	100%	99.4%	96.5%	–	130%	–
O=c1[nH]nc(SC2CCCCC2)c(=O)[nH]1	91.3	96.8	93.7%	104%	82%	80.5%	91.4%	–	–	–
COc1cc2c3cc1Oc1c(OC)c(OC)cc4c1C(Cc1ccc(O)c(c1)Oc1ccc(cc1)CC3N(C)CC2)N(C)CC4 (stereo not given)	10.8	44.6	4.33% (active)	2.92% (active)	-17.1% (active)	-34.4% (active)	-33% (active)	32.3	-97.3% (active)	–
COc1cc([C@@H]2c3cc4c(cc3[C@H](O)[C@H]3COC(=O)[C@H]23)OCO4)cc(OC)c1OC	13.1	–	–	9.21% (active)	11.3%	–	14.2%	12.4	-57.8% (active)	-9.84% (active)
CCOC(=O)C1=C(Nc2ccc(Br)cc2)C(=O)N(CC)C1	98.8	95.6	85.9%	107%	48.3%	–	98.8%	91.4	108%	–
CC1CC(O)CC(C)(C)C1 (stereo not given)	98.4	98.2	97.9%	106%	96.5%	–	97.3%	107	102%	–
Cc1cc(N)ccc1-c1ccc(N)cc1C	92.8	104	89.9%	104%	47.6%	96.9%	92.8%	101	103%	–
Oc1ccc(N=Nc2ccc(Br)cc2)c(O)c1	19.6	67	27.5%	8.13% (active)	64.3%	-32.1% (active)	12.5%	15.6	129%	–
COc1cc2nn(-c3ccccc3N)nc2cc1OC	94.3	97.1	103%	102%	85.8%	100%	95.1%	95.7	119%	–
CC(=O)Nc1c(C)cc(C)cc1C	101	103	109%	105%	69%	94%	102%	–	110%	–
CCCC(C)OCC(=O)O (stereo not given)	109	96.8	111%	103%	76.6%	101%	93.9%	107	108%	–
O=S(=O)(Cc1ccccc1)c1ccccc1	105	118	104%	112%	105%	104%	98.6%	101	112%	–
CCNc1nc2c(cnn2C)c(=O)[nH]1	99.7	95.5	101%	108%	99.8%	–	109%	101	96.5%	–
CCCCCCCCO	97.5	108	99.6%	103%	107%	107%	100%	102	114%	–
COC(=O)Nc1nc2ccc(C(=O)c3cccs3)cc2[nH]1	14.2	–	–	7.45% (active)	63.9%	–	19.5%	19	-40% (active)	0.146% (active)
C/C(=N/NC(N)=O)c1ccco1	97.1	107	85.7%	107%	89.8%	–	83.7%	99.9	105%	–
CCN(CC)CCCC(C)Nc1ccnc(/C=C/c2ccc(Cl)cc2)c1 (stereo not given)	–	21.3	38.4%	9.3% (active)	-19.8% (active)	-38.6% (active)	9.38% (active)	45.2	-64.4% (active)	62.6%
